aSyn 5UTR act = Activators via SNCA 5'UTR binding, MLPCN; alpha-synuclein 5'UTR reporter, activators screen; activity score, % (tested at 7.5 µM), hits read low; 7.1% of 300,000 active; in the data active means activity score below about -60%
An asterisk follows results filed as active. Only a sample is shown.

Screening C/C(=N/NC(=O)c1ccoc1C)c1ccc(NC(=O)c2ccncc2)cc1 returned aSyn 5UTR act -206*.
`C/C(O)=C(\N=Nc1cc(C)ccc1O)C(N)=O` gave aSyn 5UTR act -65*.
For C/C(=N\NC(=O)c1cc(Br)ccc1O)c1cccs1 the results were aSyn 5UTR act -111*.
For O=C(Nc1nc2c(s1)CCCC2)c1ccc(Br)s1 the results were aSyn 5UTR act -93*.
`CCOc1ccc(OCc2cccc(C(=O)Nc3ccc(CN4CCCCC4)cc3)c2)cc1` gave aSyn 5UTR act 61.
For S=c1[nH]cnc2sc(-c3ccccc3)cc12 the results were aSyn 5UTR act -71*.
`O=c1c2ccccc2nc(-c2ccccc2)n1Cc1ccccc1` gave aSyn 5UTR act -93*.
Screening COC1=C(Nc2ccccc2)C(=O)c2ccccc2C1=O returned aSyn 5UTR act -73*.
`COc1ccc(Cc2nnc(NC(=O)c3ccco3)s2)cc1` gave aSyn 5UTR act -62*.
COc1ccc(OC)c(/C=C2\SC(=S)N(Cc3cccnc3)C2=O)c1 was read as aSyn 5UTR act -62*.
For COc1cccc(-c2cc(C(=O)N3C(C)CCCC3C)no2)c1 (configuration not stated) the results were aSyn 5UTR act -147*.
O=C(CSCC(=O)N1CCCc2ccccc21)Nc1nc(-c2ccccc2)cs1 was read as aSyn 5UTR act -100*.
C=C1c2ccccc2NC(=S)N1Cc1ccc2c(c1)OCO2 was read as aSyn 5UTR act -99*.
Screening CC(C)CNC(=S)NC1CC2CCCC(C1)N2C1CCCCC1 (configuration not stated) returned aSyn 5UTR act -107*.
For CSc1ccccc1NC(=O)c1ccc(CN2CCOCC2)cc1 the results were aSyn 5UTR act -97*.
`Cc1ccccc1-c1nnc(Cc2ccccc2)o1` gave aSyn 5UTR act -137*.
Cc1ccccc1Cn1c(=O)n(Cc2ccco2)c(=O)c2ccccc21 was read as aSyn 5UTR act 56.
`Cc1nc(Nc2ccccc2)sc1C(=O)Nc1ccccc1` gave aSyn 5UTR act -102*.
c1c2c(cc3sc(N4CCOCC4)nc13)OCO2 was read as aSyn 5UTR act -64*.
For O=C(Nc1ccc2nc3ccccc3nc2c1)c1ccccc1 the results were aSyn 5UTR act -97*.
`O=C1C2C3C=CC(CC3)C2C(=O)N1/N=C/c1c[nH]c2ccccc12` (configuration not stated) gave aSyn 5UTR act -92*.
Screening COc1ccc(/C=N/NC(=O)c2cccnc2)cc1COc1ccc([N+](=O)[O-])cc1 returned aSyn 5UTR act -75*.
Clc1ccc(-c2nnn(Cc3nc4ccccc4s3)n2)cc1 was read as aSyn 5UTR act -138*.
CCC(=O)NC(/C=C/c1ccccc1)c1cc([N+](=O)[O-])c2cccnc2c1O (configuration not stated) was read as aSyn 5UTR act -94*.
For COCCCNC(=O)C(=O)Nc1ccc2c(c1)N(S(=O)(=O)c1cccs1)CCC2 the results were aSyn 5UTR act 57.
OC(COc1ccc(Cl)cc1)CSc1ccccn1 (configuration not stated) was read as aSyn 5UTR act -90*.
Cc1cccc(/C=C/c2nc3ccccc3c(=O)[nH]2)c1 was read as aSyn 5UTR act -94*.
Cc1cccc(N2CCN(C(=O)CNC(=O)c3ccccc3)CC2)c1C was read as aSyn 5UTR act -81*.
Screening O=C(Nc1nc2c(F)cc(F)cc2s1)c1ccccn1 returned aSyn 5UTR act 73.
O=C(N/N=C/c1ccc(Cl)cc1Cl)c1cccc(F)c1 was read as aSyn 5UTR act -212*.
`Cc1ccnc(Nc2nc(-c3ccc(O)cc3O)cs2)c1` gave aSyn 5UTR act -136*.
Screening CC(C)N1CCC2(CC1)N=C(c1ccc3c(c1)OCO3)CC(c1cc(Cl)ccc1O)N2 (configuration not stated) returned aSyn 5UTR act -173*.
For Cc1ccccc1Cn1cc(NC(=O)c2nc3ncccn3n2)cn1 the results were aSyn 5UTR act -95*.
O=C(NNS(=O)(=O)c1ccccc1[N+](=O)[O-])c1cccc([N+](=O)[O-])c1 was read as aSyn 5UTR act -69*.
Screening CC(C)Oc1ccc(C(=O)Nc2nc3ccccc3[nH]2)cc1 returned aSyn 5UTR act 81.
Screening c1ccn2cc(-c3ccc4c(c3)OCCO4)nc2c1 returned aSyn 5UTR act 98.
Screening CC1CCN(C(=O)c2cc(-c3ccco3)on2)CC1 returned aSyn 5UTR act -140*.
Screening CCc1ccc(/C=C2/C(=O)N(C)C(=S)N2CC(=O)OC)s1 returned aSyn 5UTR act -81*.
For Nc1c(C(=O)c2ccccc2)sc2nsc(SCCN3CCOCC3)c12 the results were aSyn 5UTR act -157*.
Screening CCOC(=O)c1sc(=NC(=O)c2ccc(OC)c(OC)c2)n(C)c1C returned aSyn 5UTR act -69*.
For COc1cccc(-c2nnc(NC(=O)C3CCCCC3)o2)c1 the results were aSyn 5UTR act -96*.
For Cc1ccc(NC(=O)c2snc3ccc(Cl)cc23)cc1C the results were aSyn 5UTR act -216*.
`O=C(Nc1ccccc1)Nc1cc(OCC(F)(F)F)cc(OCC(F)(F)F)c1` gave aSyn 5UTR act 74.
For C=CCNC(=S)Nc1c(C(=O)OC)[nH]c2cc(OC)ccc12 the results were aSyn 5UTR act -91*.
Cc1ccc(NC(=O)Nc2ccc([N+](=O)[O-])cc2)nc1 was read as aSyn 5UTR act -113*.
For N/C(=N\N=C\c1ccc(O)cc1)c1nonc1N the results were aSyn 5UTR act -182*.
For O=C(c1ccccc1)c1cccc(NC(=O)c2ccco2)c1 the results were aSyn 5UTR act -120*.
Screening COc1cc2ccccc2cc1C(=O)Nc1ccc(Br)cn1 returned aSyn 5UTR act -175*.
Screening Nc1c(C(=O)Nc2ccccc2Cl)nnn1-c1ccc2c(c1)OCCO2 returned aSyn 5UTR act -216*.
CC1CCN(c2ccc(NC(=O)c3ccc(Br)o3)cc2)CC1 was read as aSyn 5UTR act -144*.
Screening Brc1ccc(-c2nnc(-c3cccnc3)o2)cc1 returned aSyn 5UTR act -144*.
O=C(CSCc1cccc(F)c1)NCc1ccccc1 was read as aSyn 5UTR act -75*.
CN(C)Cc1ccccc1Sc1ccc2c(c1)CCCC2 was read as aSyn 5UTR act 104.
`CCC(=O)NC(c1ccc(C)cc1)c1ccc2cccnc2c1O` (configuration not stated) gave aSyn 5UTR act 81.
`Cc1ccc(NC(=O)CCc2ccc(C)o2)c(Br)c1` gave aSyn 5UTR act -72*.
COc1ccc2nc(SCC(=O)Nc3ccc4c(c3)OCCO4)[nH]c2c1 was read as aSyn 5UTR act -63*.
Cc1ccccc1NC(=O)c1ccc(CSc2ncccn2)cc1 was read as aSyn 5UTR act -83*.
`CCOc1ccc(NC(=O)C(=S)NC2CCCCC2)cc1` gave aSyn 5UTR act -192*.
Screening CCCc1nc2oc3ccccc3c(=O)c2c(=O)n1-c1ccccc1 returned aSyn 5UTR act -153*.
For COc1cccc(C2Nc3ccccc3C(=O)N2c2ccc(F)cc2)c1O (configuration not stated) the results were aSyn 5UTR act -99*.
For CCCOC(=O)/C(=C\C=C\c1ccco1)NC(=O)c1ccccc1 the results were aSyn 5UTR act -86*.
`CN(C)/C=N/c1nc(-c2ccc3c(c2)OCO3)cs1` gave aSyn 5UTR act -171*.

Bioassay records: PubChem BioAssay, Broad Institute
